From PubChem
Shown are actives, neighbours in structure and some others; about 8.1% of the full set was active somewhere.
RORg inh: qHTS for inhibitors of ROR gamma transcriptional activity; Potency, µM (top dose mostly 53.6 µM), inactives show top-dose activity change, negative = inhibition, usual class: inhibitors; 5.4% of 310,000 active; Nuclear receptor ROR-gamma (Mus musculus), P51450; Drosophila S2 Gal4-RORgamma UAS-luciferase reporter, 20 h; AID 2551, 2010; note: % is set by controls: 0 for no effect and ±100 for the full control effect; nearly all actives have a fitted effect of over 60% in size
Target sequence (P51450 whole entry, looked up, the tested form may be a part): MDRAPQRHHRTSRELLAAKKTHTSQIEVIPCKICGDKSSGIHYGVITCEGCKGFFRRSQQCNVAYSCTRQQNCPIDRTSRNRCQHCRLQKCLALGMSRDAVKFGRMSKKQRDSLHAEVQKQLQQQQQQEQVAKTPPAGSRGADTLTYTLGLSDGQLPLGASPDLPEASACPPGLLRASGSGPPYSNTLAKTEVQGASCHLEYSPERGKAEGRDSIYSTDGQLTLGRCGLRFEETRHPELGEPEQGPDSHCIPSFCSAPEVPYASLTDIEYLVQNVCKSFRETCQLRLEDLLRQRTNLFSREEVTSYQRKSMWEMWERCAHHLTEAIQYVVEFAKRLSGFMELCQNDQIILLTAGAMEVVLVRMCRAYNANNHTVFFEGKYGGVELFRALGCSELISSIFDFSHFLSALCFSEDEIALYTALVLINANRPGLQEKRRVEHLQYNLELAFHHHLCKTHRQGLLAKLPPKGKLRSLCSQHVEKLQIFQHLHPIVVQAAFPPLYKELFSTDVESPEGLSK
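Read-out: Photinus luciferase luminescence; inhibitors lower reporter signal. Insect Schneider cells with Gal4-ROR gamma fusion under metallothionein promoter, UAS reporter; 700 uM final copper sulfate induction, 20 hr, ambient temperature.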
VP16 counter: VP16 counterscreen qHTS for inhibitors of ROR gamma transcriptional activity | AID 2546, 2010 | 3.5% of 310,000 active | Potency, µM (highest dose often 53.6 µM), inactives show at the top dose activity, negative = inhibition, usual class: inhibitors | Drosophila S2 Gal4-VP16 UAS-luciferase, luminescence, 20 h;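 note: Gal4-VP16 expression switched on by copper sulfate through the metallothionein promoter; % is set by controls: 0 for no effect and ±100 for the full control effect; nearly all actives have a fitted effect of over 50% in size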
Sfp PPTase inh: qHTS Assay for Inhibitors of Bacillus subtilis Sfp phosphopantetheinyl transferase (PPTase) | Biochemical Sfp PPTase activity, qHTS | Potency, µM, for the others: largest response in the series, negative = inhibition, actives largely listed as inhibitors | 3.5% of 310,000 active;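 note: the enzyme is Sfp with the accession as filed and its product quenches rhodamine fluorescence; 0% = enzyme reaction without inhibitor and -100% = no enzyme wells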
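After 15 min at room temperature with compound, 15 nM Sfp received 5 uM rhodamine-CoA plus 12.5 uM BHQ-2-ybbR (50 mM Hepes pH 7.6, 10 mM MgCl2). Rate came from the fluorescence difference over 30 min, ex 525/em 598 nm.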
ClpP mod: qHTS Assay for Activators of ClpP | purified B. subtilis ClpP, FRET peptide cleavage, 20 min | Potency, µM (series often up to 57.5 µM), without a hit: at the top dose activity change, negative = active | ATP-dependent Clp protease proteolytic subunit (Bacillus subtilis (strain 168)), P80244 | 1.9% of 340,000 active; active = well fitted falling curve with a large enough effect; inconclusive = small, poorly fitted or top-dose-only effect; inactive = no such curve, though single readings can be large or run the other way; note: the source files actives as falling curves though it sought activators and does not explain the sign; nearly all actives have a fitted effect of over 65% in size
Target sequence (P80244 whole entry, looked up): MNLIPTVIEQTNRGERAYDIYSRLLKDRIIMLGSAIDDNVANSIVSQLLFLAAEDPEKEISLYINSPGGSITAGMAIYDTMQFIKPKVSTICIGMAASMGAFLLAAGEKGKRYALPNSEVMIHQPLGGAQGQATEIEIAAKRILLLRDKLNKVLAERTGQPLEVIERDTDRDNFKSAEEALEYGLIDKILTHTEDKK
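Buffer: 100 mM Tris/HCl pH8, 100 mM KCl, 0.05% low protease BSA, 2.5% glycerol, 0.01% Tween-20. ClpP 10 microg/mL final; 20 min RT; delta FRET normalized to ADEP and DMSO controls.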
Epigenetic derep: Quantitative High-Throughput Screen for Regulators of Epigenetic Control | Potency, µM (doses to about 53.9 µM), without a hit: at the highest dose GFP activation, most hits filed as activators | AID 1865, 2009 | 0.2% of 280,000 active | murine LDR cells, GFP reporter derepression, 30 h; note: % of control where 0% means no effect; nearly all actives have a fitted effect of over 60% in size
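In this reporter-derepression format, murine cells bearing a silenced integrated CMV-GFP locus incubate with test compound (30 h, 37 C), then are washed and imaged; fluorescent objects of 20–120 um count as induced cells.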
PINK1 modulator: A Quantitative High throughput Screen to Identify Chemical Modulators of PINK1 Expression; PINK1 immunofluorescence, high-content cytometry, 24 h; Potency, µM (top dose mostly 76.6 µM), for the others: top-dose activation (PINK1 increase), usual class: activators; 0.2% of 410,000 active; active = well fitted activation curve with a large enough effect; inconclusive = small, poorly fitted or top-dose-only effect; cell line not stated here; note: % of control where 0% means no effect; nearly all actives have a fitted effect of over 65% in size
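Measures PINK1 amount and localization on or inside mitochondria by immunofluorescence. Stable cells get compounds at 5 concentrations for 24 hours before fixation and staining; CCCP controls included.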
* hit, by the source's call; [ ] = remark or other dose. Unless noted, calls come from the whole dose curve; as a rule, active = well fitted curve in the direction sought with a large enough effect; inconclusive = small, poorly fitted or top-dose-only effect, or another doubt; inactive = no such curve, though single readings can be large; an effect the other way counts as inactive or inconclusive. Potency is the fitted concentration of half-maximal effect.

For Cc1ccc(C2CC2C(=O)NNC(=S)Nc2ccc(Cl)cc2)cc1 (stereo unspecified) the results were RORg inh 22.8%, VP16 counter -3.2%, Sfp PPTase inh -4.8%, ClpP mod -2.3% and Epigenetic derep 0.0%.
`COc1cc(NC(=O)c2ccccc2-c2ccccc2)cc(OC)c1OC` gave RORg inh -31.2%, VP16 counter -10.0%, Sfp PPTase inh 3.8% and Epigenetic derep 2.2%.
Screening N#C/C(=C(/O)COC(=O)CSc1ccc2ccccc2c1)c1nc2ccccc2[nH]1 returned RORg inh 7.08µM*, VP16 counter 14.1µM*, Sfp PPTase inh 1.8%, ClpP mod -5.9%, Epigenetic derep inconclusive and PINK1 modulator 7.3%.
For O=C(N/N=C/c1ccco1)c1ccccc1OCc1ccccc1Cl the results were RORg inh -10.5%, VP16 counter -9.5%, Sfp PPTase inh -3.4%, ClpP mod 1.1%, Epigenetic derep -0.6% and PINK1 modulator 0.2%.
Screening COc1ccc(C(=O)C[n+]2cccc3cccc(O)c32)cc1 returned ClpP mod -1.4%.
For Cc1c(N=C=O)cccc1N=C=O the results were RORg inh 2.9% and VP16 counter -2.1%.
Cc1ccc2nc(NNC(=O)c3ccc4c(c3)OCCO4)sc2c1 was read as RORg inh 4.47µM*, VP16 counter inconclusive, Sfp PPTase inh inconclusive, ClpP mod -1.4%, Epigenetic derep 0.3% and PINK1 modulator -0.5%.
For COC(=O)CSc1nnc(-c2ccco2)o1 the results were RORg inh -4.7%, VP16 counter 3.7%, Sfp PPTase inh 0.0%, ClpP mod 2.2%, Epigenetic derep 1.9% and PINK1 modulator 7.5%[38.3 µM].
`O=C1NC(=S)S/C1=C\c1ccc(SCc2ccco2)o1` gave RORg inh -19.8%, VP16 counter inconclusive, Sfp PPTase inh 20µM*, ClpP mod 1.2%, Epigenetic derep -2.2% and PINK1 modulator 4.0%.
`COc1ccc(C(=O)Nc2cccc(-c3nnc(-c4ccco4)o3)c2)cc1` gave RORg inh inconclusive, VP16 counter inconclusive, Sfp PPTase inh -2.6%, ClpP mod -3.4%, Epigenetic derep 0.5% and PINK1 modulator -2.0%.
For O=C(NCc1ccccc1)Nc1cccn(Cc2ccc(Cl)cc2)c1=O the results were RORg inh 30.2%, VP16 counter -0.5%, Sfp PPTase inh -2.0%, ClpP mod -25.7%, Epigenetic derep 0.0% and PINK1 modulator 3.1%.
Screening COc1ccc(C(Nc2cc(C)ccn2)c2ccc3ccc(C)nc3c2O)cc1 (stereo unspecified) returned RORg inh 2.51µM*, VP16 counter 3.55µM*, Sfp PPTase inh 5.6%, Epigenetic derep -1.0% and PINK1 modulator 5.0%.
Screening CC(C)N(C(=S)NC1CC2CCC1C2)c1ccccc1 (stereo unspecified) returned RORg inh inconclusive, VP16 counter -7.0%, Sfp PPTase inh 11.8%, Epigenetic derep 0.0% and PINK1 modulator 0.0%.
For Cc1ccc(C)c(S(=O)(=O)c2cnc(SCC(=O)Nc3ccc(F)cc3F)[nH]c2=O)c1 the results were ClpP mod -2.4%, Epigenetic derep 0.8% and PINK1 modulator 0.0%.
For COc1cc(/C=C(\C#N)C(N)=O)cc(CSc2nc3ccccc3s2)c1O the results were RORg inh 5.62µM*, VP16 counter 14.1µM*, Sfp PPTase inh -7.6% and Epigenetic derep 3.2%.
Cc1ccc(C=Nc2ccccc2C(N)=O)s1 was read as RORg inh 40.4%, VP16 counter inconclusive, Sfp PPTase inh 4.4%, ClpP mod 8.91µM*, Epigenetic derep -3.2% and PINK1 modulator 3.8%.
Screening OCCN(Cc1ccccc1)CC(O)COc1ccc(-c2ccccc2)cc1 (stereo unspecified) returned RORg inh inconclusive, VP16 counter inconclusive, Sfp PPTase inh 50.1µM*, ClpP mod 1.5%, Epigenetic derep -1.5% and PINK1 modulator 1.8%.
CCCN1C(=O)S/C(=C/c2ccc(N3CCOCC3)o2)C1=O was read as RORg inh -1.5%, VP16 counter -14.2%, Sfp PPTase inh 1.26µM*, Epigenetic derep 10µM* and PINK1 modulator 39.8µM*.
Screening CCOc1ccc(-c2nc(CSCC(=O)NCc3ccc(C)cc3)c(C)o2)cc1 returned ClpP mod inconclusive, Epigenetic derep 0.0% and PINK1 modulator -0.9%.
Screening CCOC(=O)c1c(NC(=O)CSc2nnc(-c3ccco3)o2)sc(C)c1C returned RORg inh 17.7%, VP16 counter 1.6%, Sfp PPTase inh 50.1µM*, ClpP mod -2.6%, Epigenetic derep 2.6% and PINK1 modulator 0.0%.
`N#Cc1sc2nc(N3CCCCC3)c3c(c2c1N)CCCC3` gave RORg inh -32.4%, VP16 counter inconclusive, Sfp PPTase inh 1.0%, ClpP mod 28.2µM*, Epigenetic derep 2.3% and PINK1 modulator 9.8%.
Screening O=C1/C(=C/c2ccco2)Oc2c1ccc(O)c2CN1CCCCC1 returned RORg inh 26.4%, VP16 counter -4.1%, Sfp PPTase inh inconclusive, ClpP mod 1.4%, Epigenetic derep 1.3% and PINK1 modulator -0.5%.
CCCCc1ccc(-n2nc3ccc(NC(=O)c4cc5ccccc5o4)cc3n2)cc1 was read as ClpP mod 4.1%, Epigenetic derep -0.8% and PINK1 modulator 0.1%.
Cc1ccc(C(=O)N/N=C2\CC3CC=CC23)c(C)c1 (stereo unspecified) was read as RORg inh -26.5%, VP16 counter 0.6%, Sfp PPTase inh 3.9%, ClpP mod -4.4%, Epigenetic derep 3.2% and PINK1 modulator -1.5%.
For COc1ccc(Cn2c(C(=O)O)c(CNC3CCCCCC3)c3ccc(OC)cc32)cc1 the results were ClpP mod -26.4%, Epigenetic derep -5.6% and PINK1 modulator -0.2%.
`CC(=O)Nc1ccccc1-c1nc(CNC(=O)c2ccc(C)cc2)c(C)o1` gave PINK1 modulator -0.3%.
Screening CCC(=O)Nc1nc2ccccc2n1Cc1ccccc1Cl returned RORg inh 0.398µM*, VP16 counter 2.82µM*, Sfp PPTase inh 18.1%, ClpP mod -7.8%, Epigenetic derep 11.1% and PINK1 modulator 9.0%.
CC(=O)Nc1nc2ccccc2n1Cc1ccccc1Cl was read as RORg inh 0.891µM*, VP16 counter 2.24µM*, Sfp PPTase inh 25.1%, ClpP mod inconclusive, Epigenetic derep 19.5% and PINK1 modulator 3.9%.
